PLK1 PBD block = PLK1 (human) polo-box domain binding inhibition | Potency, µM, inactives show max response, negative = inhibition, hits mostly inhibitors | P53350 | 2.8% of 360,000 active | Plk1 PBD binding of FITC phosphopeptide, fluorescence polarization; also: series mostly up to about 57 µM; % is scaled to controls: 0 for no effect and ±100 for the full control effect; nearly all actives have a fitted effect of over 65% in size
Tb PFK block = inhibitors of T. brucei phosphofructokinase; Potency, µM (doses to about 57.5 µM), for the others: at the highest dose activity, negative = inhibition, most hits filed as inhibitors; T. brucei PFK, ADP-Glo luminescence; AID 485367; 0.17% of 330,000 active;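 also: 0% = uninhibited 1x PFK enzyme wells and -100% = no-enzyme wells; nearly all actives have a fitted effect of over 60% in size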
Target sequence (O15648 whole entry, looked up): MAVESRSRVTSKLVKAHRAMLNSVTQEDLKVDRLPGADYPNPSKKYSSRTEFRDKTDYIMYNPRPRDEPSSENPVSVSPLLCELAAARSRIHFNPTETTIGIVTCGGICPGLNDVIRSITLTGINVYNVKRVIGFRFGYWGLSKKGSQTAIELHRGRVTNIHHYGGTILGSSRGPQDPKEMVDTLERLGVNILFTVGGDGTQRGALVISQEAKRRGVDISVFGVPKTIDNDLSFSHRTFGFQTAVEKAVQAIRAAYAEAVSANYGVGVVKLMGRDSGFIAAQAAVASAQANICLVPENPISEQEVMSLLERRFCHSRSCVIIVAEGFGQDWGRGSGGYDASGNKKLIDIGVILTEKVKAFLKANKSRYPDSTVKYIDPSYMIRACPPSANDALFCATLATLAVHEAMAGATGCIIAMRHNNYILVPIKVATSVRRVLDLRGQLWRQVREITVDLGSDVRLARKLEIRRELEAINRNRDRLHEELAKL
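Compounds were pin-transferred as a titration series up to 57 uM into substrate buffer (0.5 mM F6P, 0.1 mM ATP, pH 8.0), then 1.25 nM PFK was added and reactions ran 45 min before ADP-Glo detection.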
BRCA1 expr up = increases BRCA1 expression; MCF7-BRCA1-FFLuc reporter, luminescence, 48 h; response scale: scaled: vehicle 0%, 10 µM genistein 100%; Potency, µM (series often up to 46.1 µM), inactives show at the top dose activation, usual class: activators; 1.1% of 380,000 active; also: nearly all actives have a fitted effect of over 80% in size
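Using MCF7 cells harboring a BRCA1 firefly luciferase reporter, plated 2 h before compound pinning, the screen measured luminescence after 48 h incubation. Responses were normalized to DMSO and 10 microM genistein, then fitted for concentration-effect.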
VDR inhibitor = blocks the human vitamin D receptor | P11473 | VDR-SRC2-3 peptide fluorescence polarization, 2 h | Potency, µM, without a hit: max response, negative = inhibition, usual class: inhibitors | 0.93% of 400,000 active; also: % is scaled to controls: 0 for no effect and ±100 for the full control effect
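Fluorescence polarization assay of small-molecule disruption of VDR binding to coregulator peptide SRC2-3. Compounds and controls pin-transferred, then read after 2 h incubation at ambient room temperature.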
An asterisk follows results filed as active; ? = inconclusive; · = no result shown. The list is not random: actives were taken first. Their share in the collection is about 3.9%. Calls follow the shape of the dose curve; as a rule, active = well fitted curve in the direction sought with a large enough effect; inconclusive = small, poorly fitted or top-dose-only effect, or another doubt; inactive = no such curve, though single readings can be large; an effect the other way counts as inactive or inconclusive. Potency is read from the fitted curve at half-maximal effect.

SMILES	PLK1 PBD block	Tb PFK block	BRCA1 expr up	VDR inhibitor
C=Cc1c(C)/c2[n-]/c1=C\c1[n-]c(c(CC)c1C)/C=c1\[n-]c3c(c1C)C(=O)C(C(=O)[O-])C=3c1[n-]c(c(C)c1CCC(=O)[O-])\C=2.[Cu].[Na+].[Na+] (centres undefined)	·	·	·	31.6µM*
CCN(CC)CCOC(=O)C(c1ccccc1)c1ccccc1	-4.5%	-10.5%	18.6%	-15.1%
COc1ncc2nc(-c3cn(C)c4ccccc34)c(=O)n(C)c2n1	·	·	·	4.3%
CN(C)c1ccc(NC(=O)/C=C/c2ccccc2Cl)cc1	-4.9%	5.4%	?	-12.2%
COc1cc2cc(C#N)c(SCC(=O)OC(C)C)nc2cc1OC	·	·	24.4%	-11.1%
CC(=O)C1=C(O)C(=O)N(c2ccc(C)cc2)C1c1ccc([N+](=O)[O-])cc1 (centres undefined)	26.7µM*	-14.9%	32.2%	-4.2%
COc1cc(CC(=O)C(=O)O)oc(=O)c1	-9.3%	·	1.1%	·
CC(C)C(=O)NC(Nc1cccc([N+](=O)[O-])c1)C(Cl)(Cl)Cl (centres undefined)	-1.0%	-0.6%	-16.9%	1.5%
COCCN(CC(=O)NCc1ccc2c(c1)OCO2)C(=O)CCC(=O)Nc1nccs1	-5.0%	3.4%	-3.5%	-13.0%
COc1cccc(-n2c(C)nc3c(cnn3-c3ccc(Cl)cc3)c2=O)c1	21.2µM*	-0.8%	-25.7%	-4.1%
CCCCCCCc1ccc(-c2ccc(O)cc2)nc1	23.8µM*	-0.1%	?	-0.3%
CN(C)c1ccc(Nc2nc3ccccc3n3nnnc23)cc1	·	·	·	-0.3%
Cc1cc(C)cc(N2C(=O)N(Cc3cccc(F)c3)c3ccccc3S2(=O)=O)c1	·	·	·	9.6%
Cc1ccc(NC(=O)CN(C)C(=O)c2cccc(Br)c2)cc1	29.9µM*	-8.6%	-28.9%	-19.2%
COc1cc(NC(=S)NC(C)(C)C)c(OC)cc1Cl	?	-5.9%	-23.7%	-7.8%
CCCCC(=O)N(C)c1c(C)nc2ccc(C(=O)Nc3cccc(OC)c3)cn12	-3.3%	·	18.9%	·
O=C(NCC1CCN(Cc2ccccc2)CC1)[C@H]1O[C@@H](n2ccc(=O)[nH]c2=O)[C@H](O)[C@@H]1O	-5.3%	·	12.7%	·
COC(=O)c1c(-c2ccccc2)csc1N1C(=O)Nc2ccccc2N1O	-5.9%	1.6%	7.94µM*	-1.9%
Cc1ccc2c(c1)CCCN2C(=O)Nc1ccc2c(c1)OCO2	26.7µM*	-0.1%	0.0%	?
COc1cc(/C=C/C(=O)c2ccc(Cl)s2)cc(OC)c1O	-10.4%	4.4%	-23.6%	56.2µM*
Cc1ccc(-n2ncc3c(NCc4cccnc4)ncnc32)c(C)c1	-0.5%	-2.0%	-33.4%	-11.9%
Clc1ccccc1CSc1ncn(-c2ccccc2)n1	-10.3%	3.9%	76.7%	-5.7%
CCOc1cccc(C=Nc2cc(C)cc(C)c2O)c1O	23.8µM*	-9.9%	-43.2%	?
CCCn1c(SCC(=O)Nc2cc(S(=O)(=O)N3CCOCC3)ccc2Cl)n[nH]c1=O	-19.0%	-0.4%	0.9%	-10.6%
COC1=CC(=O)c2ccccc2C1=O	-19.3%	0.0%	-87.9%	-14.0%
SMILES	PLK1 PBD block	Tb PFK block	BRCA1 expr up	VDR inhibitor
Cc1ccc(S(=O)(=O)NN2C(=O)/C(=C\c3ccc(Cl)cc3)SC2=S)cc1	26.7µM*	3.0%	-17.5%	-10.6%
Cc1ccccc1N=Nc1ccc(O)c2ncccc12	-6.9%	3.3%	-94.5%	-0.9%
CN(C)/C=N/c1nc(Sc2ccc(C(F)(F)F)cc2[N+](=O)[O-])n[nH]1	-4.7%	2.9%	6.4%	-1.9%
Cc1ccc(NC(=O)CCCN2C(=O)COc3ccc(C)cc32)c(C)c1	·	·	·	3.9%
Cc1ccc2nc3n(c2c1)CCCN3	-14.5%	12.0%	4.5%	-3.8%
O=[N+]([O-])c1cc(C(F)(F)F)cc([N+](=O)[O-])c1Sc1n[nH]c(C(F)(F)F)n1	?	-28.4%	-45.0%	28.2µM*
OC[C@@H]1CN(Cc2cccc(C(F)(F)F)c2)C[C@H](n2cnc3c(NCc4ccncc4)ncnc32)O1	-6.9%	·	-3.5%	·
C=C(C(=O)c1ccccc1)C(C)CC(=O)c1ccccc1 (centres undefined)	-7.7%	4.7%	-104.3%	79.4µM*
COc1ccc(CN(C)C2CCCCC2)cc1	23.8µM*	-7.2%	-3.4%	?
COc1ccccc1-n1c(N)c(C(N)=O)sc1=S	18.9µM*	-17.9%	5.4%	-5.4%
COc1ccc(-c2ccc(-c3nnn(CC(=O)N4CCOCC4)n3)cc2)cc1	-10.8%	0.5%	1.41µM*	15.9%
CN(C)c1ccc(/C=C/c2ccnc3ccc(Br)cc23)cc1	·	·	-19.7%	·
O=C(c1ccccc1Cl)N1c2ncnn2C2(CCCCC2)[C@@H]2CCCC[C@@H]21	·	·	·	-2.5%
O=C(CCCc1ccncc1)c1ccccc1	-0.2%	·	3.98µM*	6.9%
COc1ccc(N2C(=O)NC(NS(=O)(=O)c3ccccc3)(C(F)(F)F)C2=O)cc1 (centres undefined)	1.9%	0.0%	-8.1%	-10.9%
N/C(=N\OC(=O)/C=C/c1ccccc1)c1ccc(Cl)cc1	-7.4%	0.0%	48.9%	24.1%
CCN(CC)c1ccc(NC(=S)NC(=O)c2ccco2)cc1	21.2µM*	-4.6%	?	79.4µM*
CCn1ccc(C(=O)Nc2ccccc2Cl)n1	-10.1%	-0.3%	3.16µM*	-14.4%
CCOC(=O)N1CCN(C(=O)c2ccc([N+](=O)[O-])cc2Cl)CC1	23.8µM*	-4.6%	-2.0%	?
O=C(COC(=O)CSc1ccc([N+](=O)[O-])cc1)NCCCc1ccccc1	8.44µM*	-3.9%	0.6%	70.8µM*
CCCNC(=O)/C=C/c1ccc(C(C)C)cc1	0.9%	-3.3%	12.6µM*	1.8%
COC(=O)c1sc(NC(=O)c2ccc(Cn3cc(Cl)cn3)o2)c(C#N)c1C	2.99µM*	0.0%	-44.9%	?
Cc1cccc(NC(=O)c2sc(-n3nc(C)c(Cc4ccc5c(c4)OCO5)c3C)nc2C)c1C	·	·	·	-8.4%
CC(=O)c1ccc(NC(=O)Nc2ccc3c(c2)nc(C)n3C)cc1	-7.6%	-3.7%	3.55µM*	-3.0%
O=C(O)c1ccc(N2C(=O)/C(=C/C=C/c3ccccc3)SC2=S)cc1	26.7µM*	0.7%	-25.9%	-10.2%
CCC(=O)Oc1c(Sc2ccc(C)cc2)c(C)nn1-c1ccccc1	·	·	·	79.4µM*
O=C1NN(c2ccccc2)C(=O)/C1=C\c1ccccc1	8.44µM*	11.5%	-22.3%	?
CCNC(=O)Nc1nc2ccccc2s1	7.6%	3.4%	3.16µM*	-0.2%
CC1=C(C(N)=O)C(c2cccc(Br)c2)n2nc(SCc3ccccc3)nc2N1 (centres undefined)	·	·	8.1%	-6.7%

Screens (PubChem BioAssay)
